# Experimental data: PubChem BioAssay (Tox21)
# Unmarked numbers belong to inactive results. Records with an inconclusive call do not appear. A call without a number means that no potency is given here. Calls of active or inactive are those of the source. Unless noted, the call rests on the fitted dose curve; in most records, active means well fitted curve in the direction sought with a large enough effect in the repeat runs; inconclusive means weak or mixed curves; inactive means no such curve, though single readings can be large; an effect the other way counts as inactive or inconclusive.
# What was measured:
# [1] = A CellTox Green Cytotoxicity Assay to monitor cytotoxicity in HEK293 cells - 32 hour (AID 1224881); further: nearly all actives have a fitted effect of over 40% in size
# Summary of the method: (§1)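 HEK293 cells premixed with CellTox Green dye were seeded at 600 cells/well and left 5 h at 37 C/5% CO2 before pin transfer of 23 nL compound in DMSO. Fluorescence from dye bound to dead-cell DNA was read during 40 h treatment.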
# [2] = A CellTox Green Cytotoxicity Assay to monitor cytotoxicity in HepG2 cells - 0 hour (AID 1224882); further: nearly all actives have a fitted effect of over 35% in size
# Summary of the method: (§2)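 HepG2 cells were seeded together with the CellTox Green dye at 600 cells/well, left 5 h at 37 C/5% CO2, then given compounds in DMSO. Fluorescence from dye bound to dead-cell DNA was read repeatedly over 40 h of treatment at 37 C.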
# [3] = A CellTox Green Cytotoxicity Assay to monitor cytotoxicity in HEK293 cells - 8 hour (AID 1224884); further: nearly all actives have a fitted effect of over 35% in size
# Summary of the method: as §1
# [4] = qHTS RealTime-Glo MT Cell Viability Assay in HEK293 cells - 24 hour (AID 1224886); further: top concentration of the series differs between compounds; nearly all actives have a fitted effect of over 50% in size
# Summary of the method: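 Homogeneous bioluminescent viability format in HEK293 cells (600 cells/well). Following 5 h at 37 C/5% CO2, 23 nL compound was pintooled; the signal was measured repeatedly during 40 h incubation.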
# [5] = A CellTox Green Cytotoxicity Assay to monitor cytotoxicity in HEK293 cells - 16 hour (AID 1224888); further: nearly all actives have a fitted effect of over 35% in size
# Summary of the method: as §1
# [6] = qHTS RealTime-Glo MT Cell Viability Assay in HepG2 cells - 0 hour (AID 1224889); further: nearly all actives have a fitted effect of over 50% in size; further: potency means the concentration at half of the fitted maximal effect
# Summary of the method: (§3)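 Cell number in HepG2 cultures estimated from NanoLuc luminescence generated by metabolic reduction of a prosubstrate by living cells. The homogeneous, nonlytic format allowed repeated reads at 0, 8, 16, 24, 32 and 40 h of compound exposure.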
# [7] = A CellTox Green Cytotoxicity Assay to monitor cytotoxicity in HepG2 cells - 8 hour (AID 1224890); further: nearly all actives have a fitted effect of over 45% in size
# Summary of the method: as §2
# [8] = qHTS assay to identify small molecule antagonists of the estrogen receptor alpha (ER-alpha) signaling pathway using the BG1 cell line in the presence of 0.1 nM 17-beta-estradiol - cell viability counter screen (AID 1259241); further: nearly all actives have a fitted effect of over 40% in size
# Summary of the method: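 VM7Luc4E2 cells (endogenous ER-alpha, 4×ERE-luciferase), hormone-starved 5 days in charcoal-stripped FBS, were treated with compounds plus 0.1 nM 17beta-estradiol for 22 hr at 37C; viability read in same wells as CellTiter-Fluor live-cell protease fluorescence.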
# [9] = qHTS assay to identify small molecule antagonists of the androgen receptor (AR) signaling pathway using the MDA cell line in the presence of 0.5 nM R1881 - cell viability counter screen (AID 1259242); further: nearly all actives have a fitted effect of over 45% in size
# Summary of the method: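 MDA-kb2 cells (human breast carcinoma, stably carrying MMTV-luciferase reporter) were exposed to compounds with 0.5 nM R1881 (final) for 16 hr at 37C, 0% CO2; viability then read as live-cell protease fluorescence (CellTiter-Fluor, 30 min) in the same wells.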
# [10] = target: Estrogen receptor (Homo sapiens) (UniProt P03372); experiment: qHTS assay to identify small molecule antagonists of the estrogen receptor alpha (ER-alpha) signaling pathway using the BG1 cell line in the presence of 0.1 nM 17-beta-estradiol (AID 1259244); further: nearly all actives have a fitted effect of over 50% in size
# Estrogen receptor (Homo sapiens), sequence (P03372 whole entry, looked up): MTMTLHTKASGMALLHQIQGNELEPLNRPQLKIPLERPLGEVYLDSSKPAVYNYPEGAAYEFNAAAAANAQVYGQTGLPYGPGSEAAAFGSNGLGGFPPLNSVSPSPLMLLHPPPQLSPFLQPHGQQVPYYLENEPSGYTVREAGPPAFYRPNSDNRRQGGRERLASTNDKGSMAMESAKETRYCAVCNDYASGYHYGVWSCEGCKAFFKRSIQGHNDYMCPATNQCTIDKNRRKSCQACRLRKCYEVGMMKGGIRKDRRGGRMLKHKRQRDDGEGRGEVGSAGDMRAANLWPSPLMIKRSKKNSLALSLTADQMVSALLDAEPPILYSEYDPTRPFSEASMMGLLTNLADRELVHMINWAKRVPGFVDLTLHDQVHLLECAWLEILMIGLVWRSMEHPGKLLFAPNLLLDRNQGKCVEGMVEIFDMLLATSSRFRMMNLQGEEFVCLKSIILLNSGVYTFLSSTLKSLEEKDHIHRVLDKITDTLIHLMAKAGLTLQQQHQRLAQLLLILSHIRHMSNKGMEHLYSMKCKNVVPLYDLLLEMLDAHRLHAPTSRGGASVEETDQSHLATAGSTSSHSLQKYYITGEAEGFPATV
# Summary of the method: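 VM7Luc4E2 cells (endogenous full-length ER-alpha, stable 4xERE-luciferase) were grown 5 days in phenol red-free medium with charcoal-stripped FBS, then exposed 22 h at 37C to compounds plus 0.1 nM (final) 17beta-estradiol; ONE-Glo luminescence read-out.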
# [11] = qHTS assay to identify small molecule phospholipidosis (PLD) inducers (AID 1259344; active means well fitted curve in the direction sought with a large enough effect; an effect the other way counts as inactive or inconclusive)
# Summary of the method: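 Fluorescent phospholipid staining (LipidTOX Red) measured by automated microscopy in fixed HepG2 cells after 24 h treatment; nuclei counterstained with Hoechst 33342; amiodarone as reference inducer.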
# [12] = qHTS assay to identify small molecule HDAC inhibitors (AID 1259364); further: top concentration of the series differs between compounds; nearly all actives have a fitted effect of over 45% in size
# Summary of the method: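 Wild-type HCT-116 cells were plated overnight, exposed to compounds for 2 h at 37 °C, then given HDAC-Glo class I/II luminogenic reagent for 30 min at room temperature before luminescence was read.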
# [13] = qHTS assay to identify small molecule HDAC inhibitors - cell viability counter screen (AID 1259365); further: series mostly up to about 92 µM; nearly all actives have a fitted effect of over 50% in size
# Summary of the method: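 Wild-type HCT-116 cells were seeded at 1,500 per well, incubated overnight at 37 C, then exposed to compounds in DMSO for 2hr. Viability was read by CellTiter-Glo luminescence after 30min at room temperature.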
# [14] = qHTS assay to identify small molecule agonists of the sonic hedgehog signaling (Shh) pathway - cell viability counter screen (AID 1259366); further: nearly all actives have a fitted effect of over 50% in size
# Summary of the method: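 NIH/3T3-derived 3T3 Gli1-Luc cells (stable Gli1-responsive firefly luciferase reporter) were seeded, rested 4 hr at 37 C/5% CO2, then exposed to compounds in DMSO for 24 hr; viability was read by CellTiter-Fluor fluorescence in the same wells.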
# [15] = qHTS assay to identify small molecule antagonists of the sonic hedgehog signaling (Shh) pathway - cell viability counter screen (AID 1259367); further: nearly all actives have a fitted effect of over 55% in size; further: potency means the concentration at half of the fitted maximal effect
# Summary of the method: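 Using CellTiter-Fluor, viability of Gli1-Luc reporter 3T3 cells is read by fluorescence in the wells used for the Shh luciferase assay. Treatment lasts 23 hr with conditioned medium, then reagent 1 hr at 37C.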
# [16] = qHTS assay to identify small molecule agonists of the sonic hedgehog signaling (Shh) pathway (AID 1259368; calls by dose curve; further: series mostly up to about 92 µM; nearly all actives have a fitted effect of over 15% in size)
# Summary of the method: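 NIH/3T3-derived 3T3Gli1-Luc cells carrying a stably integrated Gli1 response element–firefly luciferase reporter were plated, left 4 hr at 37 C, then given compounds in DMSO for 24 hr. Luminescence was read 30 min after adding luciferase reagent.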
# [17] = target: Androgen receptor (Homo sapiens) (UniProt P10275); experiment: qHTS assay to identify small molecule antagonists of the androgen receptor (AR) signaling pathway using the MDA cell line in the presence of 0.5 nM R1881 (AID 1259243); further: nearly all actives have a fitted effect of over 50% in size; further: potency means the concentration at half of the fitted maximal effect
# Androgen receptor (Homo sapiens), sequence (P10275 whole entry, looked up): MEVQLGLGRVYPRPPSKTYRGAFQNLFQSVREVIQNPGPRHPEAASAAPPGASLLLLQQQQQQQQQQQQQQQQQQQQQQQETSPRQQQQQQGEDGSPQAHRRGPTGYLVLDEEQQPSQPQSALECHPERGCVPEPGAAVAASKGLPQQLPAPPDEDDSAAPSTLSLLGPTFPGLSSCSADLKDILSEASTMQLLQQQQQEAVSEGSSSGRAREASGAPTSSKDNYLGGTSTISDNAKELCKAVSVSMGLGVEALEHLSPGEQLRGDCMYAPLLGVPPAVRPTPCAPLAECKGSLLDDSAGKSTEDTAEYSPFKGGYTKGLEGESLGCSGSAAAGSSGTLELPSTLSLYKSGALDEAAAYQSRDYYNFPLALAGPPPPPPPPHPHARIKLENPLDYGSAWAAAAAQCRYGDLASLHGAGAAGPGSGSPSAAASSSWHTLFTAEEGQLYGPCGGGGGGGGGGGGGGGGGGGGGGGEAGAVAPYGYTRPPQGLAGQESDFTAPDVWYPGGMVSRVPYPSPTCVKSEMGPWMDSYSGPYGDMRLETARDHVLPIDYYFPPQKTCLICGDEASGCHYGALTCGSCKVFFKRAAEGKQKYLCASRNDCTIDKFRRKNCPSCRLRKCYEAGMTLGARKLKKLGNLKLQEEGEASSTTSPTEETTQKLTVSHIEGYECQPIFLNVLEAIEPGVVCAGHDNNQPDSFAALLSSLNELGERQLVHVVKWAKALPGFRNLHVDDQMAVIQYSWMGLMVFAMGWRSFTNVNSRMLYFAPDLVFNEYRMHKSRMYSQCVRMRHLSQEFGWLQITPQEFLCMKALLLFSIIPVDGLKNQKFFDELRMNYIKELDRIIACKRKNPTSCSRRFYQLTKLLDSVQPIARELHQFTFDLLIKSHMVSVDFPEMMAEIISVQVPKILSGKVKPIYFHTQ
# Summary of the method: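 MDA-kb2 human breast carcinoma cells carrying an MMTV-luciferase reporter (AR- and GR-responsive) were plated, rested 5 hr at 37C, dosed with compounds, then stimulated with 0.5 nM R1881 (final) for 16 hr; luminescence was read after ONE-Glo.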
# [18] = A CellTox Green Cytotoxicity Assay to monitor cytotoxicity in HepG2 cells - 32 hour (AID 1224883); further: nearly all actives have a fitted effect of over 50% in size
# Summary of the method: as §2
# [19] = qHTS RealTime-Glo MT Cell Viability Assay in HepG2 cells - 16 hour (AID 1224885); further: nearly all actives have a fitted effect of over 50% in size
# Summary of the method: as §3
# [20] = qHTS RealTime-Glo MT Cell Viability Assay in HEK293 cells - 8 hour (AID 1224887)
# Summary of the method: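 HEK293 cells mixed with RealTime-Glo reagents (NanoLuc plus cell-permeant prosubstrate) at 600 cells/well, preincubated 5 h at 37 C/5% CO2, then given 23 nL compound in DMSO. Nonlytic luminescence from viable cells was read at 0, 8, 16, 24, 32 and 40 h.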
smiles,measurement,setting,value
CCOC(=S)SSC(=S)OCC,Potency,[1],inactive
same,Potency,[2],inactive
same,Potency,[3],inactive
same,Potency,[4],inactive
same,Potency,[5],inactive
same,Potency,[6],inactive
same,Potency,[7],inactive
same,Potency,[8],inactive
same,Potency,[9],inactive
same,Potency,[10],inactive
same,Potency,[11],inactive
same,Potency,[12],inactive
same,outcome,[13],inactive
same,Potency,[14],inactive
same,Potency,[15],inactive
same,outcome,[16],inactive
O=C(NS(=O)(=O)/C=C/c1cccs1)c1ccc(F)cc1Br,Potency,[1],inactive
same,Potency,[2],inactive
same,Potency,[3],inactive
same,Potency,[4],inactive
same,Potency,[5],inactive
same,Potency,[6],15.5 µM (active)
same,Potency,[7],inactive
same,Potency,[8],inactive
same,Potency,[9],inactive
same,Potency,[17],inactive
same,Potency,[10],inactive
same,Potency,[12],inactive
same,outcome,[13],inactive
same,Potency,[15],inactive
same,outcome,[16],inactive
CC(C)(C)c1cc(CCC(=O)OCC(COC(=O)CCc2cc(C(C)(C)C)c(O)c(C(C)(C)C)c2)(COC(=O)CCc2cc(C(C)(C)C)c(O)c(C(C)(C)C)c2)COC(=O)CCc2cc(C(C)(C)C)c(O)c(C(C)(C)C)c2)cc(C(C)(C)C)c1O,Potency,[1],inactive
same,Potency,[18],inactive
same,Potency,[3],inactive
same,Potency,[19],inactive
same,Potency,[4],inactive
same,Potency,[20],inactive
same,Potency,[5],inactive
same,Potency,[6],inactive
same,Potency,[7],inactive
same,Potency,[8],inactive
same,Potency,[9],inactive
same,Potency,[10],inactive
same,Potency,[12],inactive
same,outcome,[13],inactive
same,Potency,[15],inactive
same,outcome,[16],inactive
Oc1ccc(O)c2c(O)cccc12,Potency,[1],inactive
same,Potency,[18],inactive
same,Potency,[3],inactive
same,Potency,[19],inactive
same,Potency,[4],inactive
same,Potency,[5],inactive
same,Potency,[6],inactive
same,Potency,[7],inactive
same,Potency,[8],inactive
same,Potency,[9],inactive
same,Potency,[10],inactive
same,Potency,[12],inactive
same,outcome,[13],inactive
same,Potency,[14],inactive
same,Potency,[15],inactive
same,outcome,[16],inactive
O=C(C(=O)c1ccc(Br)cc1)c1ccc(Br)cc1,cytotoxicity increase,[1],-0.258% [at 15.8 µM]
same,cytotoxicity,[2],-5.86% [at 15.8 µM]
same,cytotoxicity increase,[3],6.57% [at 15.8 µM]
same,"activity change, negative = cytotoxicity",[4],5.88% [at 15.8 µM]
same,"activity change, negative = cytotoxicity",[20],2.33% [at 15.8 µM]
same,activity change,[5],"0.498% [at 15.8 µM, active compounds read high]"
same,"activity change, negative = cytotoxicity",[6],-3.46% [at 15.8 µM]
same,cytotoxicity increase,[7],-4.98% [at 15.8 µM]
same,"activity change, negative = cytotoxicity",[8],-6.61% [at 19 µM]
same,"viability change, negative = cytotoxic",[9],-1.93% [at 19 µM]
same,"activity, negative = inhibition",[17],66.2% [at 19 µM]
same,"activity change, negative = inhibition",[12],4.75% [at 19 µM]
same,"activity change, negative = cytotoxicity",[13],-0.456% [at 19 µM]
same,"viability change, negative = cytotoxic",[15],-13.1% [at 19 µM]
same,activity change,[16],-0.0641% [at 18.9 µM]
CCOC(=O)C1=NN(c2ccccc2)C(=O)C1,Potency,[1],inactive
same,Potency,[18],inactive
same,Potency,[3],inactive
same,Potency,[19],inactive
same,Potency,[4],inactive
same,Potency,[20],inactive
same,Potency,[5],inactive
same,Potency,[6],inactive
same,Potency,[7],inactive
same,Potency,[8],inactive
same,Potency,[9],inactive
same,Potency,[10],inactive
same,Potency,[12],inactive
same,outcome,[13],inactive
same,Potency,[14],inactive
same,Potency,[15],inactive
same,outcome,[16],inactive
CC(=O)N(O)CCCCCNC(=O)CCC(=O)N(O)CCCCCNC(=O)CCC(=O)N(O)CCCCCN,Potency,[1],inactive
same,Potency,[18],inactive
same,Potency,[3],inactive
same,Potency,[19],inactive
same,Potency,[20],inactive
same,Potency,[5],inactive
same,Potency,[6],inactive
same,Potency,[7],inactive
same,Potency,[8],inactive
same,Potency,[9],inactive
same,Potency,[17],inactive
same,Potency,[11],inactive
same,Potency,[12],inactive
same,outcome,[13],inactive
same,Potency,[14],inactive
same,Potency,[15],inactive
same,outcome,[16],inactive
CN(C)CCCOc1nn(Cc2ccccc2)c2ccccc12,Potency,[1],inactive
same,Potency,[2],inactive
same,Potency,[19],inactive
same,Potency,[20],inactive
same,Potency,[5],inactive
same,Potency,[6],inactive
same,Potency,[7],inactive
same,Potency,[8],inactive
same,Potency,[9],inactive
same,Potency,[10],inactive
same,Potency,[11],inactive
same,Potency,[12],inactive
same,outcome,[13],inactive
same,Potency,[15],inactive
same,outcome,[16],inactive
N#Cc1c(F)cccc1F,Potency,[1],inactive
same,Potency,[18],inactive
same,Potency,[3],inactive
same,Potency,[19],inactive
same,Potency,[4],inactive
same,Potency,[5],inactive
same,Potency,[6],inactive
same,Potency,[7],inactive
same,Potency,[8],inactive
same,Potency,[9],inactive
same,Potency,[12],inactive
same,outcome,[13],inactive
same,Potency,[15],inactive
same,outcome,[16],inactive
CC(=O)O[C@@H]1C(=O)O[C@@H]2[C@H]1OC(=O)[C@@H]2OC(C)=O,Potency,[1],inactive
same,Potency,[2],inactive
same,Potency,[19],inactive
same,Potency,[4],inactive
same,Potency,[5],inactive
same,Potency,[6],inactive
same,Potency,[7],inactive
same,Potency,[8],inactive
same,Potency,[9],inactive
same,PLD induction,[11],0.969% [at 7.66 µM]
same,Potency,[12],inactive
same,outcome,[13],inactive
same,Potency,[14],inactive
same,Potency,[15],inactive
same,outcome,[16],inactive
NC(N)=N/N=C/c1c(Cl)cccc1Cl,Potency,[1],inactive
same,Potency,[2],inactive
same,Potency,[3],inactive
same,Potency,[19],inactive
same,Potency,[4],inactive
same,Potency,[20],inactive
same,Potency,[5],inactive
same,Potency,[7],inactive
same,Potency,[17],23.7 µM (active)
same,Potency,[10],inactive
same,Potency,[12],inactive
same,outcome,[13],inactive
same,Potency,[15],10.6 µM (active)
same,outcome,[16],inactive
CC(C)(C)C1CCCCC1O (stereo not drawn),Potency,[1],inactive
same,Potency,[2],inactive
same,Potency,[3],inactive
same,Potency,[19],inactive
same,Potency,[4],inactive
same,Potency,[20],inactive
same,Potency,[5],inactive
same,Potency,[6],inactive
same,Potency,[7],inactive
same,Potency,[8],inactive
same,Potency,[9],inactive
same,Potency,[12],inactive
same,outcome,[13],inactive
same,Potency,[14],inactive
same,Potency,[15],inactive
same,outcome,[16],inactive
CN(C)CC/C=C1\c2ccccc2COc2ccccc21,Potency,[1],inactive
same,Potency,[2],inactive
same,Potency,[3],inactive
same,Potency,[19],inactive
same,Potency,[4],inactive
same,Potency,[5],inactive
same,Potency,[6],inactive
same,Potency,[7],inactive
same,Potency,[8],inactive
same,Potency,[9],inactive
same,Potency,[11],inactive
same,Potency,[12],inactive
same,outcome,[13],inactive
same,Potency,[15],inactive
same,outcome,[16],inactive
Cc1ccc2c(ccc3ccccc32)c1,Potency,[1],inactive
same,Potency,[18],inactive
same,Potency,[3],inactive
same,Potency,[19],inactive
same,Potency,[4],inactive
same,Potency,[20],inactive
same,Potency,[5],inactive
same,Potency,[6],inactive
same,Potency,[7],inactive
same,Potency,[8],inactive
same,Potency,[9],inactive
same,Potency,[10],inactive
same,Potency,[12],inactive
same,outcome,[13],inactive
same,Potency,[14],inactive
same,Potency,[15],inactive
same,outcome,[16],inactive
